From PubChem BioAssay (Tox21) come the findings set out here.

The structures appear in SMILES notation. Results filed as inconclusive are left out. Where a call stands in place of a potency, no number is given. The source made the active and inactive calls. Unless noted, calls follow the shape of the dose curve; as a rule, active = well fitted cell-killing curve with a large enough effect in the repeat runs; inconclusive = weak or mixed curves, or effect the other way; inactive = flat fitted curve, though single readings scatter.

Tested on in one test: not listed separately
The test is described as follows: qHTS assay to identify small molecule that activate the aryl hydrocarbon receptor (AhR) signaling pathway - cell viability counter screen (AID 743086). Also: nearly all actives have a fitted effect of over 45% in size. Also: potency is read from the fitted curve at half-maximal effect. The conditions noted are these: HepG2-AhR-luc viability, CellTiter-Fluor, 24 h; series mostly up to 70.3 µM. In outline:
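HepG2-AhR-luc (HG2L7.5c1) cells, 4000/well, were preincubated 5 h at 37C, exposed to compound in qHTS format for 24 hr at 37C, then given CellTiter-Fluor for 30 min; viability was read as fluorescence in the reporter wells.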
With `ClC1=C(Cl)C2(Cl)C3C(Cl)C(Cl)CC3C1(Cl)C2(Cl)Cl` (configuration not stated), the Potency entry was “inactive”.
On the same count and under the same terms, in the case of `O=C/C(Cl)=C(/Cl)C(=O)O` it was “inactive”; in that of `CCCSP(=O)(OCC)SCCC`, “inactive”; in that of `CC(Cc1ccc(C(C)(C)C)cc1)CN1C[C@@H](C)O[C@@H](C)C1` (some centres not stated), “inactive”.
On to `O=C1c2ccccc2C(=O)C1C(=O)C(c1ccccc1)c1ccc(Cl)cc1` (configuration not stated), for which the Potency result was “inactive”.
For the compound `CSCCCN=C=S`, the Potency result was “inactive”.
Regarding `c1ccc2cc3c(cc2c1)-c1cccc2cccc-3c12`, the Potency result is “inactive”.
As for `Oc1ccc2ccc3cccc4ccc1c2c34`, the Potency result was “inactive”.
Regarding `Nc1ccc(Sc2ccc(N)cc2)cc1`, the Potency result is “inactive”.
The same measure, in the same setting: in the case of `O=C(O)C1C2CCC(O2)C1C(=O)O` (configuration not stated) it was “inactive”; in that of `O=S(=O)(c1ccc(Cl)cc1)c1ccc(Cl)cc1`, “inactive”; in that of `CCCCOCN(C(=O)CCl)c1c(CC)cccc1CC`, “inactive”.
On to `Cc1c(Cl)c(=O)oc2cc(OP(=O)(OCCCl)OCCCl)ccc12`, for which the Potency entry was “inactive”.
Consider `CC1(c2ccc(Oc3ccccc3)cc2)OC(=O)N(Nc2ccccc2)C1=O` (configuration not stated), for which the Potency entry is “inactive”.
Still for that read-out and setting: the value for `Oc1c(Br)c(Br)c(Br)c(Br)c1Br` was “inactive”; that for `Oc1cc(Cl)c(Cl)c(Cl)c1` was “inactive”.
For `COc1cc(C=O)cc2c1[C@H](COC(N)=O)[C@]1(OC(C)=O)ON2C[C@H]2[C@@H]1N2C(C)=O`, the Potency was 306 nM (active).
As for `Nc1ccc(Cc2ccc(N)c(Cl)c2)cc1Cl`, the Potency entry was “inactive”.
On to `CC(C)N1C(=O)N(c2ccccc2)CSC1=NC(C)(C)C`, for which the Potency result is “inactive”.
`ClC1=C(Cl)[C@]2(Cl)[C@@H]3[C@@H]4C[C@@H]([C@H]5O[C@@H]45)[C@@H]3[C@@]1(Cl)C2(Cl)Cl`: the Potency result was “inactive”.
Regarding `COP(=O)(OC)SCn1c(=O)oc2cc(Cl)cnc21`, the Potency result is “inactive”.
Consider `N#CC(Cl)Cl`, for which the Potency entry is “inactive”.
On to `O=[N+]([O-])O.O=[N+]([O-])O.[Cd]`, for which the Potency was 1930 nM (active).
As for `Cn1cc(C2=C(c3cn(C4CCN(Cc5ccccn5)CC4)c4ccccc34)C(=O)NC2=O)c2ccccc21`, the Potency result is “inactive”.
On the same count and under the same terms, in the case of `CCOc1cc(C(C)(C)C)ccc1C1COC(c2c(F)cccc2F)=N1` (configuration not stated) it was “inactive”; in that of `CS(=O)(=O)c1ccc(C(=O)C2C(=O)CCCC2=O)c([N+](=O)[O-])c1`, “inactive”.

In another test the target is Peroxisome proliferator-activated receptor gamma (Homo sapiens) (UniProt P37231). Briefly: qHTS assay to identify small molecule agonists of the peroxisome proliferator-activated receptor gamma (PPARg) signaling pathway (AID 743094; active = well fitted activation curve with a large enough effect in the signal ratio in the repeat runs, not every such curve was filed as active; the % refers to the signal ratio). The conditions noted are these: HEK293H PPARg-UAS-bla, beta-lactamase FRET ratio, 17 h; series mostly up to 57 µM. In outline: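 Fluorescence-based beta-lactamase readout in HEK293H PPARg UAS-bla cells after 17 h compound exposure (37C) and 1 h B/G FRET substrate incubation at room temperature.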
Chain of Peroxisome proliferator-activated receptor gamma (Homo sapiens) (P37231 whole entry, looked up): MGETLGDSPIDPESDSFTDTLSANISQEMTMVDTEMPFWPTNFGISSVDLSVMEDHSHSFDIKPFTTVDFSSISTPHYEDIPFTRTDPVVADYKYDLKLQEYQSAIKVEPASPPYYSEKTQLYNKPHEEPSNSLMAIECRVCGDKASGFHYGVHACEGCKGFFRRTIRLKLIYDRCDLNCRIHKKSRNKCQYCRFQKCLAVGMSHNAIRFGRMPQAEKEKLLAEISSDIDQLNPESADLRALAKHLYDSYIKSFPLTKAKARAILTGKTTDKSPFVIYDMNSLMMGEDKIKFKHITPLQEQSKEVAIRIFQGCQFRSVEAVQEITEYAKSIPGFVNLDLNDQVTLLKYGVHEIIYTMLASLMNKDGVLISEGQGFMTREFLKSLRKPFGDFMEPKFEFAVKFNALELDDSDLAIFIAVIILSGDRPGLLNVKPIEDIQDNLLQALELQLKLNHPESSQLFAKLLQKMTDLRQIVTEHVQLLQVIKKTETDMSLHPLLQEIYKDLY
Take `CC(=O)/C=C/c1ccc2c(c1)OCO2`: the Potency entry was “inactive”.
In the case of `CC(Cc1ccc(C(C)(C)C)cc1)CN1C[C@@H](C)O[C@@H](C)C1` (some centres not stated), the Potency result is “inactive”.
For `CCN(CC)c1c([N+](=O)[O-])cc(C(F)(F)F)c(N)c1[N+](=O)[O-]`, the Potency result was “inactive”.
Consider `O=S(=O)(c1ccc(Cl)cc1)c1ccc(Cl)cc1`, for which the Potency entry was “inactive”.
As to `O=C(CCCN1CCC2(CC1)C(=O)NCN2c1ccccc1)c1ccc(F)cc1`, the Potency entry is “inactive”.
For the compound `Cc1c(Cl)c(=O)oc2cc(OP(=O)(OCCCl)OCCCl)ccc12`, the Potency entry was “inactive”.
Regarding `CC(c1ccc(O)cc1)c1ccc(O)cc1`, the Potency entry was “inactive”.
In the case of `Nc1ccc(Cc2ccc(N)c(Cl)c2)cc1Cl`, the Potency result is “inactive”.
In the case of `ClC1=C(Cl)[C@]2(Cl)[C@@H]3[C@@H]4C[C@@H]([C@H]5O[C@@H]45)[C@@H]3[C@@]1(Cl)C2(Cl)Cl`, the Potency result is “inactive”.
Take `COP(=O)(OC)SCn1c(=O)oc2cc(Cl)cnc21`: the Potency result was “inactive”.
On the same count and under the same terms, in the case of `CCOc1cc(C(C)(C)C)ccc1C1COC(c2c(F)cccc2F)=N1` (configuration not stated) it was “inactive”.
